According to publication PMC4336329 (PLoS ONE, 2015):
Screen size: about 310,000 compounds; about 14,000 (4.5%) showed an effect of 50% or more. The effect is printed as a negative number. The sample as a whole holds a higher share of strong results than the screen did.

The compounds below were run against human ether-à-go-go-related gene (hERG) potassium channel (human, UniProt Q12809) (assay: primary screen, population patch clamp on CHO cells stably expressing hERG; higher = less effect of the substance).
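Note: peak tail current of the secondary pulse compared with the same well before compound.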

Chain of human ether-à-go-go-related gene (hERG) potassium channel (Q12809 whole entry, looked up): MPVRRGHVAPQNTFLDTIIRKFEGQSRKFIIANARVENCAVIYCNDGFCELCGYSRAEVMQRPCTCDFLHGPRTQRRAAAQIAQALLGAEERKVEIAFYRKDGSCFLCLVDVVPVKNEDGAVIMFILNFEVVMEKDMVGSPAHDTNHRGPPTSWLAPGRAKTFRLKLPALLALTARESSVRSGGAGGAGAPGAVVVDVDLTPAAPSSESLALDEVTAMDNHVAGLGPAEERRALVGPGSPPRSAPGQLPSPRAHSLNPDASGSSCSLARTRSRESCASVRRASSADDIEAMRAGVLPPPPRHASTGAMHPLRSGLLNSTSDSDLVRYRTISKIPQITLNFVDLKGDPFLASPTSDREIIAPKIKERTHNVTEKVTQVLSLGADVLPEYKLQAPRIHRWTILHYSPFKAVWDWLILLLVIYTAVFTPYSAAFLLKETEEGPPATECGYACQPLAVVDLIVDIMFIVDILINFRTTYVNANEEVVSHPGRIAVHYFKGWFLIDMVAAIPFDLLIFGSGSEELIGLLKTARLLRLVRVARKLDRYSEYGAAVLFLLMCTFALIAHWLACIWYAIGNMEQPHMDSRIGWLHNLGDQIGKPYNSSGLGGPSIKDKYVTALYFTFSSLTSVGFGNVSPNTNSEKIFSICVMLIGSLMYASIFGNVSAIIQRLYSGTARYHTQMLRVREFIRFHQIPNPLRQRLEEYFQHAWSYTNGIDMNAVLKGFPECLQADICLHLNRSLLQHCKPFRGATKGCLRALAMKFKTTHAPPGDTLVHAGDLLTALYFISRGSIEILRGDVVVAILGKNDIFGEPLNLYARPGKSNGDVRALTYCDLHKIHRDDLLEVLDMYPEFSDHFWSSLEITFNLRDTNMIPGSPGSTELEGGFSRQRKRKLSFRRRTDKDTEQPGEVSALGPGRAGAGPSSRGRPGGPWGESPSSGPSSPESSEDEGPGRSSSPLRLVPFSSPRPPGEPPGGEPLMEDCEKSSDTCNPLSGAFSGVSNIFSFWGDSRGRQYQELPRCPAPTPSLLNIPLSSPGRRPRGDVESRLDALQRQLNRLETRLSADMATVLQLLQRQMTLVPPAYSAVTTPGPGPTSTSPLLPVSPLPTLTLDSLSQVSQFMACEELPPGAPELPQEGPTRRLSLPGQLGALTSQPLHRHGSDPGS

| SMILES | hERG current change (%, negative = inhibition) at 10uM [%] |
| --- | --- |
| CCOc1ccc2c(c1)-c1c(ssc1=S)C(C)(C)N2 | 4.44 |
| NS(=O)(=O)c1ccc(CCNC(=O)c2cc(-c3ccccc3)nc3ccccc23)cc1 | -10.4 |
| CCC1C(=O)CC(c2ccc([N+](=O)[O-])cc2)NC1c1ccc([N+](=O)[O-])cc1 (centres unmarked) | -76.3 |
| COc1cc(O)c(C(CCN2CCCCC2)c2cc(OC)c(OC)c(OC)c2)c(OC)c1 (centres unmarked) | 4.24 |
| COc1cccc(CN(C)CC(O)COc2cc(Cl)ccc2Cl)c1.O=C(O)C(=O)O (centres unmarked) | -42 |
| COc1ccc(-c2nnc(SCC(=O)NCC3CCCO3)n2C)cc1 (centres unmarked) | 9.8 |
| Clc1cccc(C2Nc3cccc4cccc(c34)N2)c1Cl | 16.2 |
| Cc1ccc(CCNC(=O)C23CN(Cc4ccccc4)CC2C(c2ccc([N+](=O)[O-])cc2)=NO3)cc1 (centres unmarked) | -24 |
| O=C(c1ccc(Br)s1)N1CCN(C/C=C/c2ccccc2)CC1 | -40.6 |
| O=C(CN1CCOCC1)Nc1ncc(Br)cc1Br | -20.3 |
| COc1cccc(CC2(CO)CCCN(Cc3ccc(CO)o3)C2)c1 (centres unmarked) | -7.04 |
| CNC(=O)NC(=O)CSc1nnc(-c2ccco2)n1Cc1ccccc1 | -8.53 |
| Cc1cccc(N2CCN(C(=O)C3CCCCC3)CC2)c1C | -24.8 |
| O=C(Nc1ccccc1F)C1CCN(S(=O)(=O)c2cccnc2)CC1 | 9.24 |
| COc1ccccc1C(=O)Nn1c(-c2cccs2)nc2ccccc2c1=O | -2.66 |
| COc1ccc(CCC(=O)NCCS(=O)(=O)N2CCN(c3ccc(F)cc3)CC2)cc1 | -58.8 |
| NNC(=O)c1ccc2[nH]c3c(c2c1)CCCC3 | 5.31 |
| CCCCN(C(=O)NC(=O)Nc1cc(C)ccc1C)S(C)(=O)=O | 17.9 |
| COc1ccc(-n2c(C)n[nH]c2=O)cc1OC | 10.7 |
| CCOc1ccc(NC(=O)CN(C)C(=O)c2cc(C)nc3ccccc23)cc1OCC | -16.2 |
| CN=C1c2c(-c3ccccc3)c3cc(OC)ccc3n2CCN1C.Cl | -62.6 |
| Cc1ccc2nc(N3CCN(C(=O)c4ccco4)CC3)sc2c1 | -32 |
| COCCCNCCOCCOc1ccc(Cl)cc1C(C)(C)C.O=C(O)C(=O)O | -50.6 |

| SMILES | hERG current change (%, negative = inhibition) at 10uM [%] |
| --- | --- |
| CCn1c(C)[n+](CCOCC[n+]2c(C)n(CC)c3cc(Cl)c(Cl)cc32)c2cc(Cl)c(Cl)cc21.[I-] | 6.82 |
| O=C(c1ccc2ccccc2c1)N1CCN(c2ccc(C(F)(F)F)cn2)CC1 | -2 |
| Cc1cc(C)n2cc(CSc3nnnn3C)nc2n1 | 2.06 |
| O=C(NC(NC1CCS(=O)(=O)C1)C(=O)c1cccs1)c1ccccc1 (centres unmarked) | -1.01 |
| Cc1cc(C)n(-c2ccc(C(F)(F)F)cc2[N+](=O)[O-])n1 | 1.78 |
| CCc1nnc(NC(=O)CSc2nnc(-c3ccco3)n2CCOC)s1 | 9.29 |
| CCOCCCNC(=O)c1cc(Sc2ccc(C)cc2)nc2ccccc12 | -19.3 |
| CCOC(=O)C1CCCN(C(=O)COc2ccc(S(=O)(=O)N(CC)c3ccccc3)cc2)C1 (centres unmarked) | -51.8 |
| COc1ccc([C@H]2CC(=O)C=C(c3cc(Cl)ccc3OC)C2)cc1 | 7.4 |
| CCOc1c(Cl)cc(C(=O)NCCN2CCCCC2)cc1Cl | -58.6 |
| C=CCn1c(SCC(=O)N2CCCC2)nc2c([nH]c3ccccc32)c1=O | -29.6 |
| CCCN1CCC(=O)N([C@H](COc2ccccc2)c2ccccc2)CC1 | -78.2 |
| O=C(CSc1nc2cc(Cl)ccc2s1)c1ccco1 | 2.2 |
| O=C(N/C(=C\c1ccc([N+](=O)[O-])cc1)C(=O)N1CCOCC1)c1ccco1 | -69.2 |
| CCOCCCn1c(SCC(=O)Nc2cccc(OC)c2)nc2ccccc2c1=O | -58.4 |
| COC(=O)C1=C(c2ccc(F)cc2OCc2ccccc2)C[C@@H]2CC[C@H]1N2C(=O)NCc1cccc(OC)c1 | 2.72 |
| Cc1ccc(Cn2c(Sc3ncccn3)nc3c2c(=O)[nH]c(=O)n3C)cc1 | -5.24 |
| O=C(NCc1ccccc1)C1=C[C@H](c2csc3ccccc23)C[C@H](OCCCCO)O1 | -12.5 |
| Cc1ccc(-c2cnn(-c3cccc([N+](=O)[O-])c3)c2N)cc1 | -24.1 |
| CCOC(=O)CNC(=O)N1CCCC(C(=O)c2ccc3c(c2)OCO3)C1 (centres unmarked) | 11.1 |
| COc1ccc(-n2c(=O)c3c4c(sc3n(CC(=O)NCc3ccco3)c2=O)CCC4)c(OC)c1 | -4.75 |
| COCCn1nnnc1CN1CCN2CCCC2C1.Cl (centres unmarked) | 3.16 |
| Cc1ccc(NC(=O)Nc2cc(Cl)ccc2C2COC(=O)C2=N)cc1 (centres unmarked) | 27.9 |

| SMILES | hERG current change (%, negative = inhibition) at 10uM [%] |
| --- | --- |
| Cc1nc2cc(NS(=O)(=O)c3c(C)c(C)cc(C)c3C)ccc2s1 | 3.47 |
| CCOC(=O)N1CCc2c(sc3nc(SC(C)C)n(N)c(=O)c23)C1 | -20.9 |
| COc1ccc(C(=O)CSc2nnc(-c3ccoc3C)n2CC2CCCO2)cc1 (centres unmarked) | -11.7 |
| CC(C)(C)c1ccccc1OCCOCCN1CCCCCC1.O=C(O)C(=O)O | -39.1 |
| Cn1cnnc1Sc1ccc(C(=O)NCCC23CC4CC(CC(C4)C2)C3)cc1[N+](=O)[O-] | 12.9 |
| Cc1ccc(S(=O)(=O)N2CCN(C)CC2)c(C)c1N(C)S(=O)(=O)c1ccc(Cl)cc1 | -68.7 |
| CCOc1cccc(N2CCN(CCNC(=O)Nc3ccc(C)cc3)CC2)c1C | -57 |
| COc1ccc(CN(CC(=O)NCc2ccc(F)cc2)C(=O)c2csnn2)cc1 | -58.5 |
| O=C(c1ccco1)N1CCN(c2ccc(N3CCCCC3)nn2)CC1 | -44.8 |
| COc1ccc(NC(=O)CN2CCN(c3c(C)cccc3C)CC2)cc1 | -24.4 |
| Cc1ccc(S(=O)(=O)CCC(=O)N2CCc3ccccc32)cc1 | -16 |
| O=C(NC(=S)NC1CCCCCCCCCCC1)c1cccnc1 | -4.46 |
| CCN1CCN(CCOc2cccc(Oc3ccccc3)c2)CC1.O=C(O)C(=O)O | -61.1 |
| CCOc1ccc(CN2CCN(S(=O)(=O)c3ccc(NC(C)=O)cc3)CC2)cc1OC.O=C(O)C(=O)O | -35.4 |
| CCn1ccnc1CN(C)Cc1nc(Cc2cccc(C(F)(F)F)c2)no1 | -60.8 |
| COc1ccccc1NC(=O)c1ccc([N+](=O)[O-])cc1[N+](=O)[O-] | -19.6 |
| Cc1ccc(N(Cc2cc3ccccc3[nH]c2=O)C(=O)c2cccs2)cc1C | 9.8 |
| CN(CC(=O)NCC(=O)Nc1ccc(F)cc1)C1CCS(=O)(=O)C1 (centres unmarked) | 13.3 |
| O=C(c1ccccc1S(=O)(=O)NCc1ccccc1)N1CCCC1 | -4.43 |
| O=[N+]([O-])c1ccccc1CNC1CCCc2ccccc21 (centres unmarked) | -5.95 |
| CCc1ccc(-c2cn3nc(C)c(C)nc3n2)cc1 | -50.8 |
| COc1cc(CN2CCN(C(O)(c3ccccc3)c3ccccc3)CC2)cc(OC)c1OC.O=C(O)C(=O)O | -55.1 |
| CC1CC(C)CN(S(=O)(=O)c2ccc3c(c2)CC(C)N3C(=O)C2CCC2)C1 (centres unmarked) | 4.7 |

| SMILES | hERG current change (%, negative = inhibition) at 10uM [%] |
| --- | --- |
| O=C(NNC(=S)NC(=O)C12CC3CC(CC(C3)C1)C2)c1ccncc1 | 19.8 |
| COc1ccc(OC)c(/C=C2\S/C(=N/NC(=O)c3ccc4ccccc4c3)NC2=O)c1 | 16.5 |
| CC(C)CCNC(=O)c1cccc(S(=O)(=O)N2CCc3ccccc32)c1 | 2.44 |
| CCN1CCN(c2oc(-c3ccc(OC)cc3)nc2C#N)CC1 | -45.6 |
| OCC1(Cc2ccccc2)CCN(Cc2cnc(-c3ccc(Cl)cc3)nc2)CC1 | -47.1 |
| CCN(CC)CCNC(=O)c1cc(S(=O)(=O)N2CCc3ccccc32)cn1C | -66.1 |
| CN(C)CCCN(C(=O)COc1ccccc1)c1nc2cc3c(cc2s1)OCCO3 | -45 |
| COc1ccc(CCNC(=O)C2CCN(S(=O)(=O)c3cnc[nH]3)CC2)cc1OC | 13.7 |
| COc1ccc(C(CC(=O)O)NC(=O)COc2cc(C)ccc2C)cc1OC (centres unmarked) | 21.2 |
| O=C(O)c1ccc(-c2ccc(OS(=O)(=O)c3ccccc3F)cc2)cc1 | 9.84 |
| O=C(CN(C(=O)c1ccc(Cl)cc1)N1C(=O)C2CCCCC2C1=O)c1ccc(Cl)cc1 (centres unmarked) | 15.1 |
| COc1ccccc1NC(=O)Cc1coc2cc(C)ccc12 | -13.1 |
| COC(=O)[C@H](CC(C)C)NC(=O)Nc1ccccc1F | 16.6 |
| COc1cccc(NC(=S)NNC(=O)c2ccccc2OC(F)F)c1 | 12.3 |
| Nn1c(COc2ccccc2)nnc1SCc1cc(=O)[nH]c2ccccc12 | -14.3 |
| Cc1cc(=O)n2nc(N3CCCC(C(=O)N4CCN(C)CC4)C3)sc2n1 (centres unmarked) | -7.39 |
| Cc1cc(Br)ccc1NC(=O)CNC(=O)Cc1ccc(S(=O)(=O)N2CCOCC2)s1 | -33.8 |
| CC(C)OC(=O)c1cc(NC(=O)C2C3C=CC(O3)C2C(=O)O)cc(C(=O)OC(C)C)c1 (centres unmarked) | -1.28 |
| CC(=O)Nc1ccc2c(c1)CCc1ccccc1-2 | 15.1 |
| Cc1ccc(C(=O)CN(C(=O)c2ccc(Cl)cc2)N2C(=O)CCC2=O)cc1 | -50.7 |
